Inconclusive results are not listed. Where a call stands in place of a potency, no number is given. Activity calls are given as the source filed them. Calls follow the shape of the dose curve; as a rule, active = well fitted curve in the direction sought with a large enough effect; inconclusive = small, poorly fitted or top-dose-only effect, or another doubt; inactive = no such curve, though single readings can be large; an effect the other way counts as inactive or inconclusive.
Test system: not listed separately
Assay: qHTS for Inhibitors of the vitamin D receptor (VDR): Hit Validation using a Texas Red Assay (AID 602201); also: potency is read from the fitted curve at half-maximal effect
Conditions: VDR coregulator binding, Texas Red fluorescence polarization; series mostly up to 57.1 µM
How it was run: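 Fluorescence polarization (Ex 595/Em 615 nm) of Texas Red (7 nM) with 1.5 uM VDR-LBD and LG19078 (final concentrations). Compounds were incubated for 2 hours at room temperature.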

Row | SMILES | Potency
1 | Cc1ccccc1N1C(=O)NC(=O)/C(=C\c2cnn(-c3ccccc3)c2)C1=O | inactive
2 | COc1cccc(C2CC3C(=O)C=CC2N3Cc2ccccc2)c1 (stereo not given) | 28.2 µM (active)
3 | O=C1NC(=O)C(=Cc2ccc(-c3ccc(S(=O)(=O)N4CCOCC4)cc3)o2)C(=O)N1 | inactive

Molecular target: Luciferin 4-monooxygenase (Photinus pyralis) (UniProt P08659)
Assay: Biochemical firefly luciferase enzyme assay for NPC (AID 624030);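 also: purified P. pyralis luciferase at 10 nM with luciferin and ATP substrate; nearly all actives have a fitted effect of over 70% in size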
Conditions: purified P. pyralis luciferase, luminescence, 5 min; series mostly up to 58.6 µM
How it was run: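 Counter-screen for direct inhibition of the luciferase enzyme by approved-drug library compounds, run at 10 nM enzyme in 50 mM Tris acetate (final). Luminescence was read within 5 min of enzyme-buffer addition and normalized to PTC124 versus DMSO (0%).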

Chain of Luciferin 4-monooxygenase (Photinus pyralis) (P08659 whole entry, looked up): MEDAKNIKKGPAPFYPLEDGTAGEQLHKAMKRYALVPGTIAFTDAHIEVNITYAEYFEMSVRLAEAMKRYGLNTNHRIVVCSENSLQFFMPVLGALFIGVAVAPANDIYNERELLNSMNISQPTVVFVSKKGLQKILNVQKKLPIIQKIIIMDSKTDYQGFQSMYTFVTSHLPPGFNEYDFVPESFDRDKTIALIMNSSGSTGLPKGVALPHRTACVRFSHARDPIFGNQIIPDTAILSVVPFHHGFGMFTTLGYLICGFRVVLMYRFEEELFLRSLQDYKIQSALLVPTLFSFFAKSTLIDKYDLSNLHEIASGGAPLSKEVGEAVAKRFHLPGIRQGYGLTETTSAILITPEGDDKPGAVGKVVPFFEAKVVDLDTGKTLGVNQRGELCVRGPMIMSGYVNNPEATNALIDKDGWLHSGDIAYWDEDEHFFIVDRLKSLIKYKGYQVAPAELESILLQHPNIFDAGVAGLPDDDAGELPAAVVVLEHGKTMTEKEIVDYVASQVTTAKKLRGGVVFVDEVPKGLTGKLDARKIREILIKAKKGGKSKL

Row | SMILES | Potency
4 | CCc1cc(OC)c(CC(C)N)cc1OC (stereo not given) | inactive
5 | O=[N+]([O-])NC1=NCCN1Cc1ccc(Cl)nc1 | inactive
6 | COc1ccc2c3c1OC1C(O)C=CC4[C@@H](C2)NCC[C@]314 (stereo not given in full) | inactive
7 | CN[C@H](C)Cc1ccccc1 | inactive
8 | CN[C@H]1C[C@@H](N)[C@H](O)[C@@H](O[C@@H]2O[C@H](CO)[C@H](O)[C@@H]3O[C@]4(O[C@@H]23)O[C@H]([C@@H](N)CO)[C@H](O)[C@@H](O)[C@H]4O)[C@@H]1O | inactive
9 | COc1cc(CC(C)N)c(OC)cc1C (stereo not given) | inactive
10 | C[C@]12CCC3C(CCC4=CC(=O)CC[C@@H]43)C1CCC2O (stereo not given in full) | inactive
11 | CN1CC[C@]23c4c5ccc(O)c4OC2C(O)C=CC3[C@H]1C5 (stereo not given in full) | inactive
12 | CC(=O)OC1CC(OC2C(O)CC(OC3C(O)CC(O[C@H]4CC[C@]5(C)C6CC[C@]7(C)[C@@H](C8=CC(=O)OC8)[C@@H](O)C[C@]7(O)[C@@H]6CC[C@@H]5C4)OC3C)OC2C)OC(C)C1OC1OC(CO)C(O)C(O)C1O (stereo not given in full) | inactive
13 | CC1[C@H]2Cc3ccc(O)cc3[C@]1(C)CCN2C (stereo not given in full) | inactive
14 | CCC(=O)O[C@@](Cc1ccccc1)(c1ccccc1)[C@H](C)CN(C)C | inactive
15 | COc1cc(CCN)c(OC)cc1Br | inactive
16 | C=C/C=C/CC1=C(C)[C@@H](OC(=O)[C@@H]2[C@@H](/C=C(\C)C(=O)OC)C2(C)C)CC1=O (tested in a mixture with another compound) | inactive
17 | CN1CC[C@]23c4c5ccc(O)c4OC2C(O)CCC3[C@H]1C5 (stereo not given in full) | inactive
18 | CC(=O)[C@@]1(O)CC[C@@H]2[C@@H]3CCC4=CC(=O)CC[C@]4(C)[C@]3(F)[C@@H](O)C[C@@]21C | inactive
19 | CC[C@H](OC(C)=O)C(C[C@H](C)NC)(c1ccccc1)c1ccccc1 | inactive
20 | C=CCC1(C(C)CCC)C(=O)NC(=O)NC1=O (stereo not given) | inactive
21 | Cc1ccc2c(c1)[C@]13CCCC[C@@H]1[C@@H](C2)N(C)CC3 | inactive
22 | CCC(N)CCc1c[nH]c2ccccc12 (stereo not given) | inactive

Row | SMILES | Potency
23 | Oc1ccc2c3c1O[C@H]1[C@@H](O)C=CC4[C@@H](C2)NCC[C@@]341 (stereo not given in full) | inactive
24 | CC(C)CC1C(=O)N2CCCC2C2(O)OC(NC(=O)C3CC4c5cccc6[nH]cc(c56)CC4N(C)C3)(C(C)C)C(=O)N12 (stereo not given) | inactive
25 | CC(C)=CCN1CC[C@@]2(C)c3cc(O)ccc3C[C@H]1[C@@H]2C | inactive
26 | C[C@H]1[C@@H]2Cc3ccc(O)cc3[C@]1(C)CCN2C | inactive
27 | ClC[C@H]1CO1 (tested in a mixture with another compound) | inactive
28 | CCNC(C)Cc1ccc2c(c1)OCO2 (stereo not given) | inactive
29 | CC12CCC(=O)CC1CCC1C2CCC2(C)C1CCC2(C)O (stereo not given) | inactive
30 | C[N+]1(CCF)[C@@H]2CC[C@@H]1CC(OC(=O)C(O)(c1ccccc1)c1ccccc1)C2 (stereo not given in full) | inactive
31 | CC(N)C(=O)c1ccccc1 (stereo not given) | inactive
32 | COC1=CC=C2[C@H]3Cc4ccc(OC)c5c4[C@@]2(CCN3C)C1O5 (stereo not given in full) | inactive
33 | CC(C)=CCN1CC[C@@]2(C)c3cc(O)ccc3C[C@@H]1C2C (stereo not given in full) | inactive
34 | Oc1ccc2c3c1OC1C(O)C=CC4[C@@H](C2)NCC[C@]314 (stereo not given in full) | inactive
35 | C[C@]12CCC3[C@@H](CCC4=CC(=O)CC[C@@]43C)C1CCC2OC(=O)CCc1ccccc1 (stereo not given in full) | inactive
36 | COc1ccc2c3c1OC1[C@H](O)CCC4[C@@H](C2)N(C)CC[C@]314 (stereo not given in full) | inactive
37 | CC1(O)CCC2C3CCC4=CC(=O)CCC4(C)C3(F)C(O)CC21C (stereo not given) | inactive
38 | Cc1c(N)nc([C@@H](CC(N)=O)NC[C@H](N)C(N)=O)nc1C(=O)N[C@H](C(=O)N[C@H](C)[C@H](O)[C@H](C)C(=O)N[C@@H](C(=O)NCCc1nc(-c2nc(C(=O)NCCC[S+](C)C)cs2)cs1)[C@H](C)O)[C@H](O[C@@H]1O[C@@H](CO)[C@@H](O)[C@H](O)[C@@H]1O[C@H]1O[C@H](CO)[C@H](O)[C@H](OC(N)=O)[C@@H]1O)c1cnc[nH]1 | inactive
39 | CC1[C@H]2Cc3ccc(O)cc3[C@]1(C)CCN2CCc1ccccc1 (stereo not given in full) | inactive
40 | CCC(=O)OC1[C@@H](N2CCCCC2)C[C@H]2[C@@H]3CC[C@H]4C[C@H](OC(C)=O)[C@@H](N5CCCCC5)C[C@]4(C)[C@H]3CC[C@]12C (stereo not given in full) | inactive

From PubChem BioAssay (NCATS)
